Data on 39 compounds can be found in PubChem BioAssay (NCI).

The panel holds about 83,000 compounds, 20% with a hit somewhere; the sample as a whole holds those more often.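 Assay: single dose, 48 h. Readout: percent growth (0 = no net growth; negative = cell death). Active: <10.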 The source made the active and inactive calls.

The assay has as its system M14 melanoma. Nature of the assay: NCI-60 one-dose screen, 48 h (100 = growth as untreated, 0 = no growth, -100 = all killed). The note with it: 10 µM unless noted.
Consider `O=C(CCCCC(=O)N/N=C\c1ccccc1O)N/N=C\c1ccccc1O`, for which the growth was 20.9% (inactive).
On to `COc1cc(-c2nc(C(=O)NCC(=O)NO)nn2-c2ccc(Cl)cc2)cc(OC)c1OC`, for which the growth was 101% (inactive).
On to `O=c1ccccc(-c2ccc(Br)cc2)c1O`, for which the growth was -10.8% (active).
The same measure for `Cc1cc2nc(NC(=O)CN3CCN(CCN4C(=O)c5cccc6cccc(c56)C4=O)CC3)sc2cc1C`: 94.3% (inactive).
In the case of `COc1cc(C(=O)/C=C/c2cccnc2Nc2ccc(Cl)cc2)cc(OC)c1OC`, the growth is -47.4% (active).
For `COc1ccc(-c2nnc(SCC(=O)c3ccc(Cl)cc3)o2)cc1`, the growth is 106% (inactive).
`COc1cc(/C=C/C(=O)Nc2cccnc2Nc2ccc(F)cc2)cc(OC)c1OC`: the growth was 103% (inactive).
As for `O=C1/C(=C/c2ccccc2O)N=C2SCCCN12`, the growth was 102% (inactive).
As for `CC(C)(CCCN=C(N)Nc1ccc(Cl)cc1)c1ccc(F)cc1`, the growth was 51.5% (inactive).
As to `CCCCC[C@H]1C/C=C2/C(=O)C=C[C@@H]2C/C=C\CCCC(=O)O1`, the growth is -29.3% (active).
`COc1ccc2c(c1)C(=O)/C(=C/c1ccccn1)CC2`: the growth is 85.4% (inactive).
For `C=C1C(=O)O[C@H]2[C@H]1CC/C(COC(=O)NCCc1ccc(OC)c(OC)c1)=C\CC[C@@]1(C)O[C@@H]21`, the growth was 65.7% (inactive).
For `COc1cc(-c2nn(-c3ccc(Br)cc3)cc2C(=O)O)ccc1O`, the growth was 102% (inactive).
Consider `CCCCCC(=O)Oc1ccc(/C(=C(\C)c2ccc(OC)cc2)c2ccc(OCCN3CCCCC3)cc2)cc1`, for which the growth was -39.2% (active).
With `COC(=O)[C@@H]1CCCN1C(=O)[C@@H]1CCCN1C(=O)[C@H](Cc1ccccc1)NC(=S)Nc1cc(C(F)(F)F)cc(C(F)(F)F)c1`, the growth is 89.3% (inactive).
As for `CCOc1ccc(C(C)=O)cc1NC(=O)c1cccc(-c2nnn(CC)n2)c1`, the growth was 9.12% (active).
Regarding `O=[N+]([O-])c1ccccc1/C=N\NC(=S)N/N=C/c1ccccc1[N+](=O)[O-]`, the growth was 37.6% (inactive).
Consider `O=[N+]([O-])c1ccc2c(c1)Cc1cc(F)ccc1-2`, for which the growth is 110% (inactive).
For `CC(=O)OC[C@H]1O[C@H](OC(C)=O)[C@H](NC(=O)/C=C/CCl)[C@@H](OC(C)=O)[C@@H]1OC(C)=O` the value was 87.5% (inactive).
For `CCC#CC[C@H](O)C/C=C1/C(=O)C=C[C@@H]1C/C=C\CCCC(=O)OC`, the growth was 5.13% (active).
For `CC/C=C\C[C@H](O)C/C=C1/C(=O)C=C[C@@]1(C)C/C=C\CCCC(=O)OC`, the growth was 101% (inactive).
For the compound `CC[N+](CC)=c1sc2c(s1)C(c1ccc(Cl)cc1)Oc1ccc(Cl)cc1-2` (centres undefined), the growth was 17.3% (inactive).
Consider `COc1cccc(-c2nc(SCC(=O)Nc3ccc(C(=O)/C=C/c4ccc(OC)c(OC)c4)cc3)[nH]c(=O)c2C#N)c1`, for which the growth was 100% (inactive).
For the compound `COc1ccc(CN2c3ccccc3Oc3ccccc32)cc1O`, the growth was 18% (inactive).
In the case of `C=C1C(=O)O[C@H]2[C@H]1CC/C(C=Nc1ccc(C(F)(F)F)cc1N)=C\CC[C@@]1(C)O[C@@H]21`, the growth was 5.33% (active).
On to `COc1ccc2c(c1)C(=O)/C(=C/c1cccnc1)CC2`, for which the growth is 102% (inactive).
The same measure for `Clc1ccc2c(NCCCCNc3nc(N4CCOCC4)nc4ccccc34)ccnc2c1`: -66.2% (active).
Consider `COc1ccccc1Nc1nc(-c2cc3cccc(C(F)(F)F)c3oc2=O)cs1`, for which the growth is 13.5% (inactive).
The same measure for `CCc1c(Nc2ccccc2C)nc(N)[nH]c1=O`: 106% (inactive).
In the case of `O=c1oc2c(C(F)(F)F)cccc2cc1-c1csc(Nc2ccc(OCCF)cc2)n1`, the growth is 4.98% (active).
Take `COc1ccc(CN2c3ccccc3Sc3ccccc32)c(C(F)(F)F)c1`: the growth was 7.59% (active).
For `COc1cc2c(cc1O)CC[C@@H]1[C@@H]2CC[C@]2(C)[C@@H](OCCN(C)C)CC[C@@H]12`, the growth is 0.0496% (active).
`CCNc1ncnc2c1cnn2C1CCCO1` (centres undefined): the growth is 104% (inactive).
With `NC(=NCCCC1(c2ccccc2)CCCC1)Nc1ccc(Cl)cc1`, the growth is -65.5% (active).
`CCOc1ccc(-n2nc(C(=O)Nc3cc(OC)c(OC)c(OC)c3)nc2-c2cc(OC)c(OC)c(OC)c2)cc1`: the growth is 91.5% (inactive).
In the case of `COc1ccc(CN2c3ccccc3Sc3ccccc32)cc1O`, the growth is 14.4% (inactive).
Regarding `NCCNc1nc(Nc2ccc(-c3nc4ccccc4[nH]3)cc2)c2cn[nH]c2n1`, the growth was 96.1% (inactive).
For `COc1cccc2c1C(=O)c1c(O)c3c(c(O)c1C2=O)C[C@](O)(C(=O)CO)C[C@H]3O[C@@H]1C[C@@H](NC(=O)CCCCCN(C)C2(c3ccc(F)cc3)CC3CCC2C3)[C@H](O)[C@@H](C)O1` (some centres undefined) the value was -41.3% (active).
For `CC(O)CN(CC(C)O)c1ccc2c(c1)Cc1cc([N+](=O)[O-])ccc1-2` (centres undefined) the value was 106% (inactive).
